The results in this text go back to PubChem BioAssay.

Each structure is given as a SMILES string. Activity calls are given as the source filed them.

The test system of assay [1] is Plasmodium falciparum Sir2 (PF13_0152, Sir2A). In words: Plasmodium falciparum Sir2A binding compounds – biochemical, small-molecule microarray, 635 nm fluorescence, primary screen (AID 1098).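 Further: score merges spot fluorescence intensity with its signal-to-noise ratio.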 Particulars: fluorescence 635 nm, higher = more signal.
A short description of assay [2]: probe aDKK1 binding to arrayed compounds – biochemical, biotinylated probe, 635/667 nm fluorescence, primary screen (AID 1099).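 Further: score merges 667nm spot fluorescence with signal to noise across triplicate slides; reference of the scale not given here.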 Particulars: small-molecule microarray, higher = more signal.
A short description of assay [3]: probe aCHRDL2 binding to arrayed compounds – biochemical, biotinylated probe, 635/667 nm fluorescence, primary screen (AID 1100). Conditions: small-molecule microarray, higher = more signal.
Assay [4] in a line: change in splice reporter luminescence, either direction, cell-based, HEK293, spliceosome inhibition project, primary screen (AID 1101).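 Further: HEK293 cells carrying a splicing-competent luciferase reporter gene; test concentration not given here.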 Particulars: HEK293 splicing luciferase reporter, 24 h, higher = more signal, called active from +8 up or from −8 down. (In general: Reporter assays use an easily measured gene product as a stand-in for the process of interest.)
Assay [5] concerns the target Fibroblast growth factor 10 (Homo sapiens) (UniProt O15520). The assay is described as follows: compounds binding fibroblast growth factor 10 – biochemical, small-molecule microarray, 635 nm fluorescence, primary screen (AID 1102). Particulars: FGF10 binding, fluorescence 635 nm, higher = more signal.
The test system of assay [6] is glycogen synthase kinase-3 (GSK3A per assay name; protocol says GSK3B). The assay is described as follows: compounds binding glycogen synthase kinase-3 – biochemical, small-molecule microarray, 635 nm fluorescence, GSK3A, primary screen (AID 1103). Further: the record names both GSK3A and GSK3B. Conditions: fluorescence 635 nm, higher = more signal.
Assay [7] has as its target Epidermal growth factor receptor (Homo sapiens) (UniProt P00533). In words: compounds binding epidermal growth factor receptor – biochemical, small-molecule microarray, 635 nm fluorescence, primary screen (AID 1104).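 Further: score merges 667 nm emission intensity with spot signal to noise over triplicate slides.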 Conditions: EGFR binding, higher = more signal.
Assay [8] concerns the target Follistatin-related protein 3 (Homo sapiens) (UniProt O95633). The assay is described as follows: compounds binding follistatin-related protein 3 – biochemical, small-molecule microarray, 635 nm fluorescence, primary screen (AID 1105).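 Further: score merges emission near 667 nm and signal to noise per printed spot across three slides.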 Particulars: FSTL3 binding, higher = more signal.
Assay [9] deals with Dickkopf-related protein 1 (Homo sapiens) (UniProt O94907). In words: small molecules binding DKK1 protein – biochemical, small-molecule microarray, 635 nm fluorescence scan, primary screen (AID 1106).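 Further: score merges emission near 667 nm with signal to noise over three replicate slides.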 Conditions: higher = more signal.
Chain of Dickkopf-related protein 1 (Homo sapiens) (O94907 whole entry, looked up): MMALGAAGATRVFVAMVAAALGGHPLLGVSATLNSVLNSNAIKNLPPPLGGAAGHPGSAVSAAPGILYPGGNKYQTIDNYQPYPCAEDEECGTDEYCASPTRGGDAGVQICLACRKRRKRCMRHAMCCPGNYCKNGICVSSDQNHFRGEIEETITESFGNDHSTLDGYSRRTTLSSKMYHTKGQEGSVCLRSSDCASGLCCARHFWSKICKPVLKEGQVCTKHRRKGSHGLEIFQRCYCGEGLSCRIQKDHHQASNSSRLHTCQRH
The test system of assay [10] is Inhibin beta A chain (activin A). In words: small molecules binding activin A – biochemical, small-molecule microarray, 635 nm fluorescence scan, primary screen (AID 1107).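 Further: mouse activin A protein probed at 4.33 µg/mL on printed slides; score merges bound-protein fluorescence near 667 nm with spot signal-to-noise.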 Conditions: INHBA, higher = more signal.

Chain of Epidermal growth factor receptor (Homo sapiens) (P00533 whole entry, looked up): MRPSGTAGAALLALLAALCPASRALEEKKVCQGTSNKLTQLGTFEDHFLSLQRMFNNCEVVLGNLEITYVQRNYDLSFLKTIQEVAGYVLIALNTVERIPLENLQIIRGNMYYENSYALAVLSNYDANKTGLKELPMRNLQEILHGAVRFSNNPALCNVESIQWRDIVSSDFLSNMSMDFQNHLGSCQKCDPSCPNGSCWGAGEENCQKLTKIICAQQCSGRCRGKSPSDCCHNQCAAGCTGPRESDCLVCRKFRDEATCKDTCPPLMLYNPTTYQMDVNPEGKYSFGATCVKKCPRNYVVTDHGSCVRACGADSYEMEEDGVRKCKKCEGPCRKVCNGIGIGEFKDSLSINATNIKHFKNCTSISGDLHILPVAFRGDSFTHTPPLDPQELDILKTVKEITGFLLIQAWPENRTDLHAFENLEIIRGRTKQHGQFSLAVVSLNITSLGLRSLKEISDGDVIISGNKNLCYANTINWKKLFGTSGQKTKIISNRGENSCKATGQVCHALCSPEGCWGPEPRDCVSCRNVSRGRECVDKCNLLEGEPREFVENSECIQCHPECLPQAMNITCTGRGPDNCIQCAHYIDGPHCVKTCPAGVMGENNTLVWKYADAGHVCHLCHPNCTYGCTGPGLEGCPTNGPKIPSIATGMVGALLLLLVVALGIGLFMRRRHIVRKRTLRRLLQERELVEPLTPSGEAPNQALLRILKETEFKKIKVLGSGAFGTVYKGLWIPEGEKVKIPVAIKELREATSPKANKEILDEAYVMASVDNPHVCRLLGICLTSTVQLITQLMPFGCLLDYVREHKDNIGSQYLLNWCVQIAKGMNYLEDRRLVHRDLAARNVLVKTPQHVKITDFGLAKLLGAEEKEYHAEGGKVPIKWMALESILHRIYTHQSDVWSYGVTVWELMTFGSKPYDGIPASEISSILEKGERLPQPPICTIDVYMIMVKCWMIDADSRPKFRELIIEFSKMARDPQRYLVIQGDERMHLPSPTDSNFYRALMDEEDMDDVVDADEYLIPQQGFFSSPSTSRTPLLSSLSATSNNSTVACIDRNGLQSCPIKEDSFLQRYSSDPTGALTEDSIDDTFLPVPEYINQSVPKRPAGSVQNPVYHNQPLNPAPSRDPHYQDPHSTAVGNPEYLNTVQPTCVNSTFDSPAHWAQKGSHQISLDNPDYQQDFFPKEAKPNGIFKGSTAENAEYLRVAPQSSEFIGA
Chain of Follistatin-related protein 3 (Homo sapiens) (O95633 whole entry, looked up): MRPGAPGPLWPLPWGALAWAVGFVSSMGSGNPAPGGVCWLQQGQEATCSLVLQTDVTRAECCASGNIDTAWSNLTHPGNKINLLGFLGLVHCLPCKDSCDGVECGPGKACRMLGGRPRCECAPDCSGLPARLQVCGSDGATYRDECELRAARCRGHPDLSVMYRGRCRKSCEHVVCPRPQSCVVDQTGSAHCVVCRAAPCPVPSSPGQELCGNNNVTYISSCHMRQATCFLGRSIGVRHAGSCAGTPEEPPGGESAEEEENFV
Chain of Fibroblast growth factor 10 (Homo sapiens) (O15520 whole entry, looked up): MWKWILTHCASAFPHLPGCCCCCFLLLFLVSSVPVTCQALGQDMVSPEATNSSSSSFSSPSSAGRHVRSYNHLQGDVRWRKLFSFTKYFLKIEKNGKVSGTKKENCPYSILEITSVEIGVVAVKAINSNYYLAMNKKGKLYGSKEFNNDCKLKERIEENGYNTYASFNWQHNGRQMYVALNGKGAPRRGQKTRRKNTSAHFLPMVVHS

In the case of `CC(=O)Nc1cc(Br)ccc1C(=O)NCc1ccccc1`, the composite z-score was 0.695 in assay [1]; -0.0601 in [2]; 0.416 in assay [3]; -0.158 in [5]; 0.0021 in assay [6]; -0.274 in [7]. Also, the composite z-score in assay [8] is -0.187; in [9] it was -0.221; in assay [10] it was 0.305. In addition, in assay [4], the z-score was -0.508 (inactive).
As for `O=C1O[C@@H](c2ccccc2)[C@@H](c2ccccc2)N2[C@@H](c3ccc(OCCO)cc3)[C@]3(C(=O)Nc4ccc(C#CC5=CCCCC5)cc43)[C@@H](C(=O)N3CCCCCCC3)[C@H]12`, the composite z-score turned out to be 1.66 in assay [1]; 2.71 in assay [2]; 1.43 in assay [3]; 1.32 in assay [5]; 1.33 in assay [6]; 1.71 in [7]. Further, the composite z-score in assay [8] was determined as 1.58; in assay [9], 2.08; in assay [10], 1.91. Also, in assay [4], the z-score was -0.447 (inactive).
With `CC(C)NC(=O)[C@@]1(Cc2ccccc2I)c2ccccc2C(=O)N(Cc2ccccc2Cl)[C@H]1c1ccc(CO)cc1`, the composite z-score in assay [1] stood at 0.972; in assay [2] it was 0.13; in assay [3], 0.156; in assay [5], 1.1; in [6], 1.16; in [7], 0.355. In addition, the results for the composite z-score in [8], in assay [9] and in [10] were 0.575, 0.533 and 0.529, respectively. For the same compound, in assay [4], the z-score is -0.833 (inactive).
On to `CCOC(=O)C1=C[C@@H](C(C)C)N(S(=O)(=O)c2ccc(C)cc2)[C@H]1c1ccccc1F`, for which the composite z-score turned out to be 0.906 in assay [1]; 0.398 in assay [2]; 0.603 in assay [3]; 0.668 in assay [5]; 0.791 in assay [6]; 0.6 in assay [7]. Moreover, the figures for the composite z-score in assay [8], in assay [9] and in assay [10] were 0.965, 0.336 and 0.442, respectively. The z-score in assay [4] was 1.2 (inactive).
On to `CCOC(=O)C[C@H]1[C@H](OC(=O)c2ccc(-c3ccccc3)cc2)[C@@H](NC(=O)c2ccccc2)c2cc(OCCCO)ccc2N1C(=O)Cc1ccc(OC)cc1`, for which the composite z-score in [1] is -0.881; in assay [2], -0.0345; in assay [3], 0.565; in assay [5], 0.241; in assay [6] it was -0.919; in [7], 0.0903. For the same compound, the results for the composite z-score in [8], in assay [9] and in [10] were -0.56, -0.237 and 0.54, respectively. The z-score in assay [4] is -0.486 (inactive).
For the compound `CC(c1ccccc1)C(O)C1C=CC2C(=O)N(c3ccccc3)C(=O)C2N1Nc1ccccc1` (stereo not given), the composite z-score in assay [1] came out at 1.18; in [2], 0.807; in assay [3], 0.818; in [5] it was 1.4; in assay [6] it was 0.297; in assay [7], 0.177. For the same compound, the composite z-score was 1.46 in [8], -0.0656 in assay [9] and 0.215 in assay [10]. For the same compound, the z-score in [4] is -0.716 (inactive).
`C=C[C@H](C)[C@@H](OC(=O)Nc1ccc(SC)cc1)c1ccc(O)c2ccccc12`: the composite z-score was 1.3 in [1]; -0.118 in [2]; 0.216 in assay [3]; 1.33 in [5]; 1.28 in assay [6]; 1.07 in assay [7]. In addition, the results for the composite z-score in assay [8], in [9] and in assay [10] were 1.44, 1.34 and 0.482, respectively. Besides, in [4], the z-score was -0.8 (inactive).
Regarding `C=CC[C@]1(C(N)=O)N=C(c2ccc(OCCCO)cc2)O[C@H]1c1ccccc1`, the composite z-score was 1.3 in [1]; 0.351 in assay [2]; 1.11 in assay [3]; -0.304 in assay [5]; -0.195 in assay [6]; -1.03 in assay [7]. For the same compound, the composite z-score in [8] is -0.882; in [9], -0.539; in [10], 1.08. For the same compound, the z-score in [4] is 0.27 (inactive).
Consider `CCOC(=O)C1=CC[C@H]2C(=O)N(c3ccccc3)C(=O)[C@@H]12`, for which the composite z-score is 1.67 in assay [1]; 0.143 in assay [2]; 0.0364 in [3]; 1.19 in assay [5]; 0.571 in assay [6]; 0.55 in assay [7]. The figures for the composite z-score in assay [8], in [9] and in [10] were 1.01, 0.56 and 0.304, respectively. The z-score in assay [4] is 0.406 (inactive).
Turning to `O=C1C2C=CC(C(O)C=Cc3ccc([N+](=O)[O-])cc3)N(Nc3ccccc3F)C2C(=O)N1c1ccccc1` (stereo not given), the composite z-score in assay [1] is 0.808; in assay [2] it was 0.468; in assay [3] it was 0.831; in assay [5], 1.13; in assay [6], 1.28; in assay [7], 0.464. The composite z-score in assay [8] was found to be 1.13; in assay [9] it was 0.0328; in assay [10] it was 1.08. Moreover, in assay [4], the z-score is 0.755 (inactive).
Take `CCCC=C(CCC)[C@@H](NC(=O)OCC(C)C)c1ccccc1`: the composite z-score amounted to 0.32 in assay [1]; 0.907 in [2]; 1.34 in assay [3]; 0.497 in assay [5]; 0.659 in assay [6]; 0.111 in assay [7]. The composite z-score in [8] was 0.663; in [9], -0.0115; in assay [10], 0.622. Also, in assay [4], the z-score is -1.82 (inactive).
